# Laboratory results as given in the supplement of paper PMC7411054.
# Counter-ions that a name gives are not always drawn.
# Tests used:
# Conditions in all cases: treatment time: 24 h
# A549-GM130-SQSTM1 [1] = assay: lowest phenotypically active concentration; higher = less potent
# Summary of the method: (§1)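 Live-cell features were measured per well and normalised to solvent control wells after fifteen gene-edited A549, HepG2 and WPMY1 reporter lines had been treated for 24 h at 0.3, 1, 3 or 9 µM in four wells each. A condition was deviating when ≥3 of 4 wells sat beyond the 95th percentile of control Euclidean distances. It was reproducible when the median replicate Pearson correlation exceeded the 95th percentile of non-replicates. Phenotypic activity demanded both.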
# HepG2-ACTB-RAB5A [2] = assay: as above
# Summary of the method: as §1
# WPMY1-ACTB-RAB5A [3] = assay: as above
# Summary of the method: as §1
# WPMY1-GM130-SQSTM1 [4] = assay: as above
# Summary of the method: as §1
# A549-ACTB-RAB5A [5] = assay: phenotypically active (imaging signature differs from DMSO and reproducible) at any of 0.3-9 uM (binary (1 = active, 0 = inactive)); higher = active
# Summary of the method: as §1
# A549-CANX-COX4 = assay: as above
# Summary of the method: as §1
# A549-GM130-SQSTM1 [6] = assay: as above
# Summary of the method: as §1
# A549-TP53BP1-CLTA = assay: as above
# Summary of the method: as §1
# A549-TUBA1B-RELA = assay: as above
# Summary of the method: as §1
# HepG2-ACTB-RAB5A [7] = assay: as above
# Summary of the method: as §1
# HepG2-CANX-COX4 = assay: as above
# Summary of the method: as §1
# HepG2-GM130-SQSTM1 = assay: as above
# Summary of the method: as §1
# HepG2-TP53BP1-CLTA = assay: as above
# Summary of the method: as §1
# HepG2-TUBA1B-RELA = assay: as above
# Summary of the method: as §1
# WPMY1-ACTB-RAB5A [8] = assay: as above
# Summary of the method: as §1
# WPMY1-CANX-COX4 = assay: as above
# Summary of the method: as §1
# WPMY1-GM130-SQSTM1 [9] = assay: as above
# Summary of the method: as §1
# WPMY1-TP53BP1-CLTA = assay: as above
# Summary of the method: as §1
# WPMY1-TUBA1B-RELA = assay: as above
# Summary of the method: as §1
# A549-ACTB-RAB5A [10] = assay: lowest phenotypically active concentration; higher = less potent
# Summary of the method: as §1
SMILES,lowest phenotypically active concentration (A549-GM130-SQSTM1 [1]) [µM],lowest phenotypically active concentration (HepG2-ACTB-RAB5A [2]) [µM],lowest phenotypically active concentration (WPMY1-ACTB-RAB5A [3]) [µM],lowest phenotypically active concentration (WPMY1-GM130-SQSTM1 [4]) [µM],phenotypically active (A549-ACTB-RAB5A [5]),phenotypically active (A549-CANX-COX4),phenotypically active (A549-GM130-SQSTM1 [6]),phenotypically active (A549-TP53BP1-CLTA),phenotypically active (A549-TUBA1B-RELA),phenotypically active (HepG2-ACTB-RAB5A [7]),phenotypically active (HepG2-CANX-COX4),phenotypically active (HepG2-GM130-SQSTM1),phenotypically active (HepG2-TP53BP1-CLTA),phenotypically active (HepG2-TUBA1B-RELA),phenotypically active (WPMY1-ACTB-RAB5A [8]),phenotypically active (WPMY1-CANX-COX4),phenotypically active (WPMY1-GM130-SQSTM1 [9]),phenotypically active (WPMY1-TP53BP1-CLTA),phenotypically active (WPMY1-TUBA1B-RELA),lowest phenotypically active concentration (A549-ACTB-RAB5A [10]) [µM]
O=c1cc(N2CCOCC2)oc2c(-c3ccccc3)cccc12,9,9,9,≤ 0.3,0 (inactive),0 (inactive),1 (active),1 (active),1 (active),1 (active),0 (inactive),1 (active),1 (active),1 (active),1 (active),1 (active),1 (active),1 (active),0 (inactive),
O=C(O/N=C1\c2ccccc2-c2nc3ccccc3nc21)c1ccco1,,,9,,1 (active),0 (inactive),0 (inactive),0 (inactive),0 (inactive),0 (inactive),0 (inactive),0 (inactive),0 (inactive),0 (inactive),1 (active),1 (active),0 (inactive),1 (active),1 (active),9
O=c1c(-c2ccc(O)cc2)coc2cc(O)cc(O)c12 [Genistein],9,,9,,0 (inactive),0 (inactive),1 (active),1 (active),1 (active),0 (inactive),0 (inactive),0 (inactive),0 (inactive),0 (inactive),1 (active),1 (active),0 (inactive),1 (active),1 (active),
CC(=O)N1CCN(c2ccc(OC[C@H]3CO[C@](Cn4ccnc4)(c4ccc(Cl)cc4Cl)O3)cc2)CC1 [Ketoconazole],,,,9,1 (active),0 (inactive),0 (inactive),0 (inactive),0 (inactive),0 (inactive),0 (inactive),0 (inactive),0 (inactive),0 (inactive),0 (inactive),0 (inactive),1 (active),0 (inactive),0 (inactive),9
"Nc1ncnc2c1nc(Br)n2[C@@H]1O[C@@H]2COP(=O)(O)O[C@H]2[C@H]1O [8-Bromo-cAMP, sodium salt]",,,,,1 (active),0 (inactive),0 (inactive),0 (inactive),0 (inactive),0 (inactive),0 (inactive),0 (inactive),0 (inactive),0 (inactive),0 (inactive),1 (active),0 (inactive),0 (inactive),0 (inactive),9
COC(=O)C1=CO[C@@H](C)[C@H]2CN3CCc4c([nH]c5ccccc45)[C@@H]3C[C@H]12 [Ajmalicine hydrochloride],,9,,3,0 (inactive),1 (active),0 (inactive),0 (inactive),0 (inactive),1 (active),1 (active),0 (inactive),1 (active),0 (inactive),0 (inactive),1 (active),1 (active),0 (inactive),0 (inactive),
Cc1cccc(C)c1OCC(C)N (configuration not stated) [mexiletine],,≤ 0.3,,≤ 0.3,0 (inactive),1 (active),0 (inactive),1 (active),0 (inactive),1 (active),0 (inactive),0 (inactive),0 (inactive),0 (inactive),0 (inactive),0 (inactive),1 (active),0 (inactive),0 (inactive),
Cc1cc2sc(NC(=O)Cc3ccccc3)nc2cc1Cl,3,,,,0 (inactive),0 (inactive),1 (active),0 (inactive),1 (active),0 (inactive),0 (inactive),0 (inactive),0 (inactive),0 (inactive),0 (inactive),0 (inactive),0 (inactive),0 (inactive),0 (inactive),
CC(C)c1ccc(-c2cc(=O)c3ccccc3o2)cc1,,,,3,1 (active),0 (inactive),0 (inactive),0 (inactive),0 (inactive),0 (inactive),0 (inactive),0 (inactive),0 (inactive),0 (inactive),0 (inactive),0 (inactive),1 (active),0 (inactive),0 (inactive),9
CCCc1cc2c(N3CCN(C4=NCC(C)(C)S4)CC3)ncnc2s1 [MI 2 dihydrochloride],9,9,3,9,0 (inactive),0 (inactive),1 (active),0 (inactive),0 (inactive),1 (active),1 (active),1 (active),1 (active),0 (inactive),1 (active),0 (inactive),1 (active),0 (inactive),0 (inactive),
COc1cc(-c2cn(C)c(=O)c3cnccc23)c(OC)cc1CN(C)C,,9,,,0 (inactive),0 (inactive),0 (inactive),1 (active),0 (inactive),1 (active),0 (inactive),1 (active),0 (inactive),1 (active),0 (inactive),0 (inactive),0 (inactive),0 (inactive),1 (active),
C[C@H](NC(=O)c1sccc1OCc1ccc(Cl)cc1)c1ccccc1,,,≤ 0.3,3,0 (inactive),0 (inactive),0 (inactive),1 (active),0 (inactive),0 (inactive),0 (inactive),0 (inactive),0 (inactive),0 (inactive),1 (active),0 (inactive),1 (active),1 (active),0 (inactive),
COc1ccc(-n2c(SCCCN3C(=O)c4cccc5cccc(c45)C3=O)nnc2-c2ccncc2)cc1,3,,,,0 (inactive),0 (inactive),1 (active),0 (inactive),1 (active),0 (inactive),0 (inactive),0 (inactive),0 (inactive),0 (inactive),0 (inactive),0 (inactive),0 (inactive),0 (inactive),0 (inactive),
CC(C)NCC(O)COc1ccc(CC(N)=O)cc1 (configuration not stated) [atenolol-()],9,,,9,0 (inactive),0 (inactive),1 (active),0 (inactive),0 (inactive),0 (inactive),0 (inactive),0 (inactive),0 (inactive),0 (inactive),0 (inactive),0 (inactive),1 (active),1 (active),0 (inactive),
O=C(O)COc1ccc(Br)cc1/C=C1\SC(=S)N(Cc2cccnc2)C1=O,9,,,3,0 (inactive),0 (inactive),1 (active),0 (inactive),0 (inactive),0 (inactive),0 (inactive),1 (active),0 (inactive),0 (inactive),0 (inactive),0 (inactive),1 (active),0 (inactive),0 (inactive),
O=C(O)[C@H]1CCCC[C@H]1C(=O)N1CCc2ccccc2[C@H]1CN1C(=O)c2ccccc2C1=O,,9,,,0 (inactive),0 (inactive),0 (inactive),0 (inactive),0 (inactive),1 (active),0 (inactive),1 (active),0 (inactive),1 (active),0 (inactive),0 (inactive),0 (inactive),0 (inactive),0 (inactive),
Cc1cc(C(=O)Nc2cccc(C(=O)Nc3cccc(C(F)(F)F)c3)c2)on1,,,,,0 (inactive),0 (inactive),0 (inactive),0 (inactive),0 (inactive),0 (inactive),1 (active),0 (inactive),0 (inactive),0 (inactive),0 (inactive),0 (inactive),0 (inactive),0 (inactive),0 (inactive),
CCc1c(C(=O)Nc2cc(S(=O)(=O)N(CC)CC)ccc2O)[nH]c(C)c1C(C)=O,,9,,9,0 (inactive),0 (inactive),0 (inactive),0 (inactive),0 (inactive),1 (active),1 (active),0 (inactive),0 (inactive),0 (inactive),0 (inactive),0 (inactive),1 (active),0 (inactive),0 (inactive),
Nc1nnc2[nH]c3ccccc3nc1-2,,,,,0 (inactive),0 (inactive),0 (inactive),0 (inactive),0 (inactive),0 (inactive),1 (active),0 (inactive),0 (inactive),0 (inactive),0 (inactive),0 (inactive),0 (inactive),0 (inactive),0 (inactive),
CC(C)N(CCCNC(=O)Nc1ccc(C(C)(C)C)cc1)C[C@H]1O[C@@H](n2cc(Br)c3c(N)ncnc32)[C@H](O)[C@@H]1O,,3,3,9,0 (inactive),0 (inactive),0 (inactive),1 (active),0 (inactive),1 (active),1 (active),1 (active),1 (active),1 (active),1 (active),1 (active),1 (active),1 (active),1 (active),
Cc1cc(C)c(C)c(S(=O)(=O)Nc2ccc(N3CC[C@H](C(=O)O)C3)c3ccccc23)c1C,9,,,1,0 (inactive),0 (inactive),1 (active),0 (inactive),0 (inactive),0 (inactive),0 (inactive),1 (active),0 (inactive),0 (inactive),0 (inactive),0 (inactive),1 (active),0 (inactive),0 (inactive),
CC1(C)CCC(C)(C)c2cc(C(O)C(=O)Nc3ccc(C(=O)O)cc3F)ccc21 (configuration not stated),,,,,0 (inactive),0 (inactive),0 (inactive),0 (inactive),0 (inactive),0 (inactive),1 (active),0 (inactive),0 (inactive),0 (inactive),0 (inactive),0 (inactive),0 (inactive),0 (inactive),0 (inactive),
S=c1[nH]cnc2nc[nH]c12 [mercaptopurine],,9,,9,0 (inactive),0 (inactive),0 (inactive),0 (inactive),0 (inactive),1 (active),1 (active),0 (inactive),0 (inactive),1 (active),0 (inactive),1 (active),1 (active),0 (inactive),1 (active),
c1ccc(-c2n[nH]cc2-c2ccnc3ccccc23)nc1,,,9,,0 (inactive),0 (inactive),0 (inactive),0 (inactive),1 (active),0 (inactive),1 (active),1 (active),1 (active),0 (inactive),1 (active),1 (active),0 (inactive),0 (inactive),0 (inactive),
O=C(Nc1ccccc1)N1CCN(c2nc(-c3ccccc3)ns2)CC1,,,,9,0 (inactive),0 (inactive),0 (inactive),0 (inactive),0 (inactive),0 (inactive),1 (active),0 (inactive),1 (active),1 (active),0 (inactive),0 (inactive),1 (active),0 (inactive),0 (inactive),
O=C(/C=C/c1ccc(O)cc1)c1ccc(O)cc1O [Isoliquiritigenin],,,,,0 (inactive),0 (inactive),0 (inactive),0 (inactive),1 (active),0 (inactive),0 (inactive),1 (active),0 (inactive),0 (inactive),0 (inactive),1 (active),0 (inactive),1 (active),0 (inactive),
O=C1NN(c2ccc(F)c(Cl)c2)C(=O)/C1=C\c1ccc([N+](=O)[O-])o1,3,,,9,0 (inactive),0 (inactive),1 (active),0 (inactive),0 (inactive),0 (inactive),0 (inactive),0 (inactive),0 (inactive),0 (inactive),0 (inactive),1 (active),1 (active),0 (inactive),0 (inactive),
COc1ccc(CC2c3cc(OC)c(OC)cc3CC[N+]2(C)CCC(=O)OCCCCCOC(=O)CC[N+]2(C)CCc3cc(OC)c(OC)cc3C2Cc2ccc(OC)c(OC)c2)cc1OC (configuration not stated) [Atracurium besilate],,,3,9,0 (inactive),0 (inactive),0 (inactive),0 (inactive),0 (inactive),0 (inactive),1 (active),1 (active),0 (inactive),0 (inactive),1 (active),0 (inactive),1 (active),0 (inactive),0 (inactive),
CC(C)[C@@H](C)/C=C/[C@@H](C)[C@H]1CC[C@H]2C3=CC=C4C[C@@H](O)CC[C@]4(C)[C@H]3CC[C@]12C [Ergosterine],9,,,,0 (inactive),0 (inactive),1 (active),0 (inactive),1 (active),0 (inactive),0 (inactive),1 (active),0 (inactive),0 (inactive),0 (inactive),0 (inactive),0 (inactive),0 (inactive),0 (inactive),
